Screens from PubChem BioAssay.
a7 integrin act – integrin-mediated muscular dystrophy alleviation activation; 350,000 tested, 0.064% active; AID 624291; Potency, µM (top dose mostly 38.3 µM), inactives show top-dose activation, most hits filed as activators; alpha7betagal myoblasts, beta-gal FDG fluorescence, 48 h;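 also: potency is read from the fitted curve at half-maximal effect; 100% = response of the positive control SU9516; nearly all actives have a fitted effect of over 60% in size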
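Alpha7betagal+/- myoblasts (passage 13) were plated 16-24 hr, then exposed to compounds (1:260 dilution of DMSO stock) for 48 hours at 37C. After MPER lysis, β-galactosidase reporter activity was read as FDG fluorescence (ex 480/em 540) after 30 minutes.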
BRCA1 expr act – increases BRCA1 expression | MCF7-BRCA1-FFLuc reporter, luminescence, 48 h; response scale: scaled: vehicle 0%, 10 µM genistein 100% | Potency, µM (top dose mostly 46.1 µM), without a hit: top-dose activation, hits mostly activators | 380,000 tested, 1.1% active | AID 624202; also: potency is read from the fitted curve at half-maximal effect; nearly all actives have a fitted effect of over 80% in size
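Activators of BRCA1 expression were detected as increased firefly luciferase luminescence in engineered MCF7 cells after 48 h compound incubation. Signals were scaled to genistein 10 microM as full activation.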
IL-2 act – activates IL-2 in a cell-based reporter assay. activation, % (series mostly up to about 46 µM). AID 652025. 360,000 tested, 0.065% active. IL-2 activation reporter assay, cell-based qHTS; stimulated with anti-CD3/CD4/CD28 beads; in transgenic mouse T cells; in the data active = activation above about 50%; inconclusive = mostly about 30% to 49%; also: 0% is about no effect
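Unstimulated transgenic mouse T cells, 750 per well, received compound and, after 60 minutes, anti-CD3/anti-CD4 bead plus anti-CD28 stimulation. EGFP and DsRed were quantified after 18 hours.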
N370S GC – N370S glucocerebrosidase modulation, Gaucher chaperone candidate; N370S GC spleen homogenate, 4MU-glucoside fluorescence; AID 2101; P04062; Potency, µM (titrated, usually from 59.4 µM), for the others: at the highest dose activity change, negative = inhibition, hits mostly inhibitors; 330,000 tested, 0.092% active;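 also: potency is read from the fitted curve at half-maximal effect; 0% = full enzyme activity and -100% = no enzyme basal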
Nrf2 activator – Nrf2 pathway activation. AID 624171. 410,000 tested, 0.31% active. Potency, µM (doses to about 46.1 µM), inactives show at the top dose activation, usual class: activators. AREc32 ARE-luciferase reporter (MCF7-derived line), luminescence, 24 h; also: potency is read from the fitted curve at half-maximal effect; % of control where 0% means no effect; nearly all actives have a fitted effect of over 65% in size
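Reporter line AREc32 (ARE-Fluc), seeded overnight in OPTI-MEM with 5% FBS; compound pin-transferred, 24 hr at 37 deg C, 5% CO2; luminescent read-out.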
Chronic BCR inh – chronic active BCR signaling inhibition. Potency, µM (titrated, usually from 46.1 µM), for the others: top-dose activity change, negative = inhibition, hits mostly inhibitors. 340,000 tested, 0.05% active. ABC-DLBCL IkBa-CBG/CBR reporter, luminescence ratio, 4 h; active = well fitted inhibition curve with a large enough effect in the signal ratio, with a control signal flat, not every such curve was filed as active; inconclusive = small, poorly fitted or top-dose-only effect, or effect the other way, or a change in a side signal; the % refers to the signal ratio;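 also: potency is read from the fitted curve at half-maximal effect; plate controls were basal doxycycline-induced cells for no effect and cells given 10 µM MG132 for full effect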
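TMD8 human ABC-DLBCL cells with doxycycline-inducible IκBα–green luciferase fusion and unfused red luciferase, in 0.5% FBS medium; compounds up to 46 uM, 4 h at 37C. Green/red luminescence ratio, filter-overlap corrected, fitted to concentration-response curves.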
The depositor's hits bear a star; ? = inconclusive; . = not tested or not shown; [ ] = another dose, or the depositor's remark. This is a sample that favours compounds with a hit; in the whole collection about 1.4% have one here. Unless noted, calls follow the shape of the dose curve; as a rule, active = well fitted curve in the direction sought with a large enough effect; inconclusive = small, poorly fitted or top-dose-only effect, or another doubt; inactive = no such curve, though single readings can be large; an effect the other way counts as inactive or inconclusive.

SMILES | a7 integrin act | BRCA1 expr act | IL-2 act | N370S GC | Nrf2 activator | Chronic BCR inh
Cc1cc(-c2ccccc2)nc(N/N=C/c2ccc(O)cc2)n1 | -45% | 17% | 0 | -4% | 8.9µM* | ?
Nc1c(C(=O)c2ccc(Br)s2)oc2ccccc12 | -12% | -12% | -1 | 17% | 3.2µM* | ?
Nc1nc2c(C(=O)N3CCOCC3)nnn2c2ccccc12 | 0% | 2.8µM* | -1 | -22% | 0% | -7%
Cc1nn(-c2ccccc2)cc1C(=S)Nc1ccccc1 | 9% | 7.9µM* | 0 | 2% | 3% | -13%
O=C(CCSc1ccc(Cl)cc1)N1CCOCC1 | 18% | 7.9µM* | -1 | 2% | -1% | -4%
CC1=NN(c2cccc(C(=O)O)c2)C(=O)/C1=C\C=C\c1ccco1 | -30% | 32% | 1 | -2% | ? | ?
O=[N+]([O-])c1ccc(-c2nn(-c3ccccc3)cc2/C=N/n2c(-c3ccncc3)n[nH]c2=S)cc1 | 12% | -3% | 0 | ? | -1% | ?
COC(=O)C(Cc1ccccc1)NC(=O)CCNC(=O)c1ccco1 (centres undefined) | -13% | -17% | -1 | -5% | 0% | 1%
CCCCOc1ccc(-c2nnc(N)s2)cc1 | 2% | 6.3µM* | -2 | 23% | 2% | ?
CC1CN=C(c2ccccc2)O1 (centres undefined) | 7% | -1% | -1 | . | -1% | .
COc1ccc(NC(=O)c2cc(C)on2)cc1 | ? | 7.1µM* | -1 | 6% | 0% | -15%
NNC(=O)CCC(=O)Nc1ccccc1 | -9% | -4% | -1 | -2% | 0% | 1%
O=C1NC(=O)C2(CCCCCCC2)N1 | -7% | -29% | 0 | . | -1% | .
N#C/C(=C/c1ccc(N2CCOCC2)o1)c1ccc(Br)cc1 | -68% | -32% | 0 | -5% | 11µM* | -2%
CCCCNC(=O)C1c2ccccc2OCC(=O)N1CC(F)(F)F (centres undefined) | . | 1% | 2 | . | 2% | .
O=C(c1ccc(S(=O)(=O)Cc2cc(F)ccc2F)c([N+](=O)[O-])c1)N1CCOCC1 | -51% | -51% | -2 | . | 13µM* | .
O=C(Nc1ccccc1Cl)C1(c2ccccc2)CC1(Cl)Cl (centres undefined) | -6% | -32% | 0 | 22% | 0% | 3%
N/C(Cc1ccccc1)=N\OC(=O)c1cccc2ccccc12 | -16% | -42% | -1 | 5% | 17% | ?
COCCNS(=O)(=O)c1cc(C)c(C)cc1C | 32% | 40% | 0 | 6% | 0% | -3%
CCCNC(=S)Nc1cccc(C(F)(F)F)c1 | -15% | 0% | 1 | -1% | 1% | 6%
COC(C(=O)Nc1ccnn1C1CCN(C(=O)c2ccc(C=O)cc2)CC1)c1ccccc1 (centres undefined) | 6% | 20% | -1 | -4% | 1% | 0%
Cc1ccccc1-n1c(C)cc(/C=C(\C#N)C(=O)NCC2CCCO2)c1C (centres undefined) | -28% | 14µM* | 0 | -3% | 2% | ?
O=C(CSC1=Nc2ccccc2C2CC=NN12)NCc1ccco1 (centres undefined) | -44% | -55% | 1 | . | 0.63µM* | ?
Cc1ccc(NCCC(=O)c2cccs2)cc1C | 13% | -20% | -1 | 8% | 22µM* | ?
O=C(NCCc1ccccc1)C1CCN(Cc2cc3ccccc3n2Cc2ccccc2)CC1 | . | . | . | . | 8% | ?
SMILES | a7 integrin act | BRCA1 expr act | IL-2 act | N370S GC | Nrf2 activator | Chronic BCR inh
C=CCn1cc(/C=C/c2cc[n+](C)cc2)c2ccccc21 | -56% | -45% | 457* | -9% | 8% | 1%
Cc1ccc(NC(=O)CC(=O)Nc2ccc(C)cc2C)c(C)c1 | 0% | -23% | -1 | -6% | -1% | -3%
Cc1cccc(NC(=S)NCc2ccco2)n1 | -7% | -8% | -1 | 9% | 13µM* | ?
CCOc1ccccc1CNc1ccc(O)cc1 | -64% | -59% | -1 | 5.6µM* | 0% | -10%
Cn1cc(Cl)c(C(=O)Nc2nc3ccc(Cl)cc3s2)n1 | -9% | 13µM* | 0 | 4% | 2% | ?
COc1cccc(CNC(=O)CSc2c3c(nc4ccc(Cl)cc24)CCCC3)c1OC | . | . | . | . | 13µM* | .
CCn1c(CCCOc2ccc(Cl)cc2Cl)n[nH]c1=S | -6% | 6.3µM* | -2 | 8% | 8% | ?
CCCCn1cnc2c(SCc3ccccc3)nc(N)nc21 | -8% | 7.1µM* | -1 | . | 5% | .
O=C(C[n+]1ccccc1Br)c1ccc2c(c1)CCCC2 | . | 21% | . | . | . | .
CCn1nnnc1SCC(=O)Nc1nc2ccc(OC)cc2s1 | -29% | 64% | -3 | 10% | 1% | -10%
COc1ccc(NC2=C(Cl)C(=O)N(CCc3ccccc3)C2=O)c(OC)c1 | -29% | 59% | 0 | 4% | 13µM* | 12%
O=C(NC1CCCCC1)N(c1ccccc1)c1nnc(-c2cccc([N+](=O)[O-])c2)s1 | 5% | -17% | -4 | . | 3.2µM* | .
Cc1cc(C)c(C#N)c(SCC(=O)c2ccccc2)n1 | -2% | -24% | 0 | ? | 2.8µM* | 0%
C=CCn1c(SC(C)C#N)nc2ccccc2c1=O (centres undefined) | . | -9% | . | . | . | .
Cc1cccc(NC(=O)C(=O)NCCc2csc(-c3ccc(F)cc3)n2)c1C | . | . | . | . | -1% | .
CCC(=O)N(CC)c1nc(-c2ccc(OC)cc2)cs1 | 2% | 11µM* | -3 | -4% | 3% | ?
CC(C)C(=O)N1CCC1(C)C(=O)NCc1cc(Cl)ccc1F (centres undefined) | . | 24% | 0 | . | 0%[9.22 µM] | .
COc1ccc(/C=N/N2CCOCC2)cc1OCc1ccccc1 | -1% | -32% | 1 | 4% | 2% | 2%
CCCOc1cccc(C(=O)Nc2ccc3c(c2)OCCO3)c1 | 17% | 7.9µM* | -1 | 4% | -1% | ?
O=C(O)CCC(=O)Nc1sc2c(c1C(=O)Nc1cccc3ccccc13)CCCCC2 | ? | -9% | -5 | -7% | 6% | ?
Cc1cc(=O)[nH]c2n[nH]c(-c3ccccc3)c12 | 16% | 11µM* | 19 | 3% | 3% | ?
CC(C)(C)OC(=O)N1CCCC(C(=O)Nc2cccc(C(=O)NC3CC3)c2)C1 (centres undefined) | -4% | -7% | 0 | . | -1% | .
